Test results as given in PubChem BioAssay AID1159580 (chemical genetic matrix, 2015).
“And” between values parts separate entries of the source, which are not always exact repeats. Identical values can stand only once. Screen size: about 5,500 compounds; about 2,000 (36%) were called active. Not shown: some 18% with an inconclusive outcome. Rule as the data show it: active = normalized growth mostly below about 0.91 (no sharp cut-off); inconclusive = no clear call, values can overlap the other calls; inactive = mostly above about 0.92. The list shows a part of the results.

Assay: chemical genetic growth profiling, strain panel (AID 1159580);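 also: tested at 20 µM; growth read once vehicle control cultures reached saturation at 30 °C; 1 = growth at the plate median or of vehicle wells; lower values mean less growth of the strain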
Conditions: growth OD

Measured: normalized growth

CC(=O)O[C@@H]1CC[C@@]2(C)C(C[C@@H](OC(C)=O)[C@@]3(C)C4=CC(=O)O[C@@H](c5ccoc5)[C@]4(C)CCC23)C1(C)C (stereo partly drawn)
inactive: S. cerevisiae deletion strains, locus YBR021W, strain FUR4, hits give low values 1.01 | S. cerevisiae deletion strains, locus YBR229C, strain ROT2, hits give low values 1.01 | S. cerevisiae deletion strains, locus YCL029C, strain bik1, hits give low values 0.99 | S. cerevisiae deletion strains, locus YDL035C, strain GPR1, hits give low values 1.03 | S. cerevisiae deletion strains, locus YDL074C, strain BRE1, hits give low values 1 | S. cerevisiae deletion strains, locus YDL101C, strain DUN1, hits give low values 1.01 | S. cerevisiae deletion strains, locus YDL134C, strain PPH21, hits give low values 1.01 | S. cerevisiae deletion strains, locus YDL185W, strain tfp1, hits give low values 0.996 | S. cerevisiae deletion strains, locus YDL192W, strain arf1, hits give low values 1 | S. cerevisiae deletion strains, locus YDR101C, strain arx1, hits give low values 1 | S. cerevisiae deletion strains, locus YDR162C, strain NBP2, hits give low values 1.02 | S. cerevisiae deletion strains, locus YDR318W, strain mcm21, hits give low values 1 | S. cerevisiae deletion strains, locus YDR388W, hits give low values 1 | S. cerevisiae deletion strains, locus YDR502C, strain sam2, hits give low values 0.983 | S. cerevisiae deletion strains, locus YEL061C, strain CIN8, hits give low values 1.02 | S. cerevisiae deletion strains, locus YER110C, hits give low values 1 | S. cerevisiae deletion strains, locus YER155C, strain BEM2, hits give low values 1.02 | S. cerevisiae deletion strains, locus YER167W, strain BCK2, hits give low values 1.02 | S. cerevisiae deletion strains, locus YGL078C, strain dbp3, hits give low values 0.994 | S. cerevisiae deletion strains, locus YGL086W, strain mad1, hits give low values 1.02 | S. cerevisiae deletion strains, locus YGL248W, strain PDE1, hits give low values 0.999 | S. cerevisiae deletion strains, locus YGR135W, strain pre9, hits give low values 0.973 | S. cerevisiae deletion strains, locus YGR252W, strain gcn5, hits give low values 0.918 | S. cerevisiae deletion strains, locus YHR030C, strain SLT2, hits give low values 0.962 | S. cerevisiae deletion strains, locus YHR079C, strain IRE1 (second series), hits give low values 1 | S. cerevisiae deletion strains, locus YHR079C, strain IRE1, hits give low values 0.998 | S. cerevisiae deletion strains, locus YHR094C, strain hxt1, hits give low values 0.998 | S. cerevisiae deletion strains, locus YHR129C, strain ARP1, hits give low values 1.02 | S. cerevisiae deletion strains, locus YHR200W, strain rpn10, hits give low values 0.976 | S. cerevisiae deletion strains, locus YIL066C, strain RNR3, hits give low values 1.03 | S. cerevisiae deletion strains, locus YIL073C, strain SPO22, hits give low values 0.996 | S. cerevisiae deletion strains, locus YIL125W, strain kgd1, hits give low values 1 | S. cerevisiae deletion strains, locus YIR030C, strain dcg1, hits give low values 1 | S. cerevisiae deletion strains, locus YJL095W, strain BCK1, hits give low values 0.986 and 0.998 | S. cerevisiae deletion strains, locus YJL134W, strain LCB3, hits give low values 1.02 | S. cerevisiae deletion strains, locus YJL168C, strain set2, hits give low values 1 | S. cerevisiae deletion strains, locus YJL187C, strain SWE1 (second series), hits give low values 1 | S. cerevisiae deletion strains, locus YJR066W, strain TOR1, hits give low values 0.918 | S. cerevisiae deletion strains, locus YKL009W, strain mrt4, hits give low values 1.05 | S. cerevisiae deletion strains, locus YKL068W, hits give low values 1 | S. cerevisiae deletion strains, locus YKL085W, strain MDH1 (second series), hits give low values 1.03 | S. cerevisiae deletion strains, locus YKL085W, strain MDH1, hits give low values 1.03 | S. cerevisiae deletion strains, locus YKL190W, strain CNB1, hits give low values 1.02 | S. cerevisiae deletion strains, locus YKR001C, strain vps1, hits give low values 0.998 | S. cerevisiae deletion strains, locus YLR039C, strain RIC1, hits give low values 1.04 | S. cerevisiae deletion strains, locus YLR058C, strain SHM2, hits give low values 1.01 | S. cerevisiae deletion strains, locus YLR102C, strain apc9, hits give low values 0.998 | S. cerevisiae deletion strains, locus YLR113W, strain HOG1, hits give low values 0.981 | S. cerevisiae deletion strains, locus YLR268W, strain sec22, hits give low values 0.99 | S. cerevisiae deletion strains, locus YLR371W, strain rom2, hits give low values 1.01 | S. cerevisiae deletion strains, locus YLR418C, strain cdc73, hits give low values 0.909 | S. cerevisiae deletion strains, locus YML016C, strain PPZ1, hits give low values 1.02 | S. cerevisiae deletion strains, locus YML032C, strain rad52, hits give low values 1 | S. cerevisiae deletion strains, locus YML124C, strain tub3, hits give low values 0.999 | S. cerevisiae deletion strains, locus YMR078C, strain ctf18, hits give low values 1.01 | S. cerevisiae deletion strains, locus YMR223W, strain ubp8, hits give low values 0.988 | S. cerevisiae deletion strains, locus YMR307W, strain GAS1, hits give low values 0.953 | S. cerevisiae deletion strains, locus YNL067W, strain RPL9B, hits give low values 1 | S. cerevisiae deletion strains, locus YNL183C, strain NPR1, hits give low values 0.931 | S. cerevisiae deletion strains, locus YNL233W, strain BNI4, hits give low values 0.993 | S. cerevisiae deletion strains, locus YNL250W, strain rad50, hits give low values 0.992 | S. cerevisiae deletion strains, locus YNL271C, strain bni1, hits give low values 1 | S. cerevisiae deletion strains, locus YNL298W, strain CLA4, hits give low values 0.989 | S. cerevisiae deletion strains, locus YNL307C, strain MCK1, hits give low values 0.993 | S. cerevisiae deletion strains, locus YNR052C, strain pop2, hits give low values 0.993 | S. cerevisiae deletion strains, locus YOL006C, strain TOP1, hits give low values 0.986 | S. cerevisiae deletion strains, locus YOL012C, strain htz1 0.707 | S. cerevisiae deletion strains, locus YOL147C, strain pex11, hits give low values 1 | S. cerevisiae deletion strains, locus YOR061W, strain CKA2, hits give low values 1.02 | S. cerevisiae deletion strains, locus YOR069W, strain VPS5, hits give low values 1.02 | S. cerevisiae deletion strains, locus YOR136W, strain idh2, hits give low values 0.996 | S. cerevisiae deletion strains, locus YOR144C, strain elg1, hits give low values 1.01 | S. cerevisiae deletion strains, locus YOR184W, strain ser1, hits give low values 1.01 | S. cerevisiae deletion strains, locus YOR231W, strain MKK1, hits give low values 0.999 | S. cerevisiae deletion strains, locus YOR316C, strain cot1, hits give low values 0.999 | S. cerevisiae deletion strains, locus YPL055C, strain LGE1, hits give low values 0.997 | S. cerevisiae deletion strains, locus YPL256C, strain CLN2, hits give low values 0.973 | S. cerevisiae deletion strains, locus YPR119W, strain clb2, hits give low values 1 | S. cerevisiae deletion strains, locus YPR141C, strain kar3, hits give low values 0.993 | S. cerevisiae deletion strains, locus YPR163C, strain tif3, hits give low values 0.988 | S. cerevisiae deletion strains, locus YPR167C, strain met16, hits give low values 0.995 | S. cerevisiae deletion strains, strain wtn01, hits give low values 0.986 | S. cerevisiae strains, strain wild type, hits give low values 1.02
